IP6K1 inhibitor: blocks human inositol hexakisphosphate kinase 1; Q92551; 0.81% of 140,000 active; activity change, % (series mostly up to about 58 µM); IP6K1 kinase, ADP-Glo luminescence, 2 h; stronger effect = lower value; in the data active = activity change below about -25%
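ADP-Glo luminescence measures ADP made by human IP6K1 during a 2 h RT reaction with ATP/IP6 (mix at 1.3 mM/130 uM); top library doses 57.5 and 19.1 uM final.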
KDM5B inh: inhibitors of human KDM5B histone demethylase; Q9UGL1; KDM5B demethylase, FDH-coupled NADH fluorescence (FDH is formaldehyde dehydrogenase); Potency, µM (highest dose often 57.7 µM), most hits filed as inhibitors; 2.6% of 220,000 active; active = well fitted inhibition curve with a large enough effect; inconclusive = small, poorly fitted or top-dose-only effect; inactive = no such curve, though single readings can be large or run the other way; note: nearly all actives have a fitted effect of over 70% in size
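Measured: NADH fluorescence change, 30 min, RT. System: KDM5BΔAP 200 nM final, H3K4me3 peptide, α-KG, Fe(II), ascorbate, NAD⁺ plus FDH, pH 7.5 HEPES. Compounds: titrated, 10 min pre-incubation with enzyme.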
Hits are given with their value; – = inactive; ? = inconclusive; · = no result shown. This is a sample that favours compounds with a hit; in the whole collection about 2.8% have one here.

SMILES | IP6K1 inhibitor | KDM5B inh
COc1ccc(Cc2nnc3ccc(C(=O)NCCc4ccc(Cl)cc4)cn23)cc1 | – | ·
Cn1cc(CC(=O)N2CCCc3ncc(C(=O)NCc4ccccc4)cc32)c2ccccc21 | – | –
CN(CC12CC3CC(CC(C3)C1)C2)C(=O)CCc1ccccc1O | · | –
CNC(=O)c1cc(C2CC2)nc2c1c(C1CCN(C(=O)Cc3cccc(Cl)c3)CC1)nn2C | – | ·
Cc1nn(-c2ccccc2)c2c1C(C)N(CC1CN(C(=O)c3cccc(Cl)c3)C1)C2=O (stereo not drawn) | – | ·
Cc1ccccc1-n1nc(C)c([C@H]2C=C[C@@H](OC(=O)NC(C)C)C2)c1C | – | –
Cc1ccc(C(=O)N[C@@H]2CN(c3ncccn3)C[C@H]2CO)nc1 | – | 20µM
Cc1cc(C)cc(NC(=O)c2cc3n(n2)CC(c2ccc(Cl)cc2)OC3)c1 (stereo not drawn) | – | 25.1µM
Oc1cccc(-c2cc3c(cn2)NCCN(Cc2ccccc2)C3)c1 | – | ?
O=C(C1CCCN(C(=O)C2CC2)C1)N1CCC(c2nc3ncccc3[nH]2)CC1 (stereo not drawn) | – | ·
COc1ccc2oc(-c3ccc(C)c(NC(C)=O)c3)nc2c1 | · | –
CNC(=O)c1ccc2ccnn2c1 | – | 35µM
CN(CCOc1ccccc1F)C(=O)c1cnc2ccccc2n1 | · | –
COc1cncc(Nc2ncc(-c3cccc(F)c3)c3c2OCC3)c1 | – | 31.6µM
O=c1cc(N2CCOCC2)oc2c(-c3ccccc3Oc3ccccc3)nccc12 | – | ?
Cc1noc(C)c1-c1cc(-c2ccc(CO)cc2)cn2cncc12 | – | 35µM
Cc1cn2nc(C(=O)Nc3ccccc3C)cc2c(N2CCSCC2)n1 | – | 35µM
c1cncc(-c2cc(-c3ccc4cn[nH]c4c3)cn3cncc23)c1 | – | 35.5µM
N#Cc1ccc(CN2CCC3(CC(=O)Nc4ccccc4N3)C2)cc1 (stereo not drawn) | – | –
CCn1ncc(NC(=O)Cn2ncc3cc(-c4ccc(C(=O)N(C)C)cc4)ccc32)n1 | – | ?
O=C(NCc1ccc(-c2cnc3c(Oc4ccccc4)nccn23)cc1)c1ccn[nH]1 | – | ?
O=C(N[C@@H]1C[C@H](Cn2cc(C3CC3)nn2)[C@@H](O)[C@H]1O)c1cncnc1 | – | ?
Cc1ccc(C)c(C(=O)NCc2nnc3ccc(-c4ccc(C)c(C)c4)nn23)c1 | – | 14µM
Cc1cc(Br)ccc1NC(=O)c1nc2ccccc2nc1N1CCCCC1 | · | –
Cc1ccccc1CN1CC[C@H](c2nnc(-c3ccc(N(C)C)cc3)o2)C1 | – | 31.6µM
SMILES | IP6K1 inhibitor | KDM5B inh
CCOc1ccc(C(=O)N2CCC3(CC2)NC(=O)N(Cc2ccccc2)C3=O)cc1 | – | –
COC(=O)CNC(=O)c1c(C)nc2cnccn12 | – | ·
CCCNC(=O)c1ccc2c(=O)n(CCOC)c(SCC(=O)c3ccccc3)nc2c1 | · | –
COc1cccc(CN2CCC3(CC2)CC(O)CCO3)c1 (stereo not drawn) | – | ?
CC(=O)N1CCCC2(C1)CN(C)c1ccc(C(=O)NC(C)C)cc12 (stereo not drawn) | – | 35.5µM
COc1ccc(C(=O)N[C@@H]2CCC[C@@H]2C(=O)NCCc2ccccn2)cn1 | – | –
Cn1ccnc1Sc1ncc(C(F)(F)F)cc1Cl | · | –
O=C(O)CCn1ncc2cc(OCC3CCN(C(=O)C4CC4)CC3)ccc21 | – | –
Cc1nc2ncccn2c1C(=O)N1CCC(=O)N(CC2CC2)C(C(C)C)C1 (stereo not drawn) | – | 28.2µM
O=C(C1CC1)N1CCc2cc(Br)cc(S(=O)(=O)N3CCN(c4cccc(C(F)(F)F)c4)CC3)c21 | – | ?
Cc1ccc2oc(-c3ccc(C)c(NC(=O)c4ccccc4[N+](=O)[O-])c3)nc2c1 | · | –
COc1ccc(-c2cc(-c3cccnc3OC)cn3cncc23)cc1 | – | 35.5µM
Cc1ccc(-c2nc(CNC(=O)C3CCNC3)[nH]c2-c2ccccn2)cc1 (stereo not drawn) | – | –
c1ccc(CN2CCNc3cnc(-c4ccc(N5CCOCC5)cc4)cc3C2)cc1 | – | 35.5µM
COc1ccc(-c2cc(N3CCCN(C(=O)c4ccccc4OC)CC3)n[nH]2)cc1 | – | –
COCCNC(=O)C[C@@H]1C[C@@H](C(C)C)[C@H](CNC(=O)C2CC2)C=C1C | – | 35.5µM
COc1nccnc1NC1CCN(C(=O)NCc2ccc(F)cc2)CC1 | – | 28µM
O=C(Nc1ccc(Cl)nc1)c1cccn2nccc12 | – | 35µM
Cn1cc(CC(=O)N2CCCc3ncc(C(=O)Nc4cccc(F)c4)cc32)c2ccccc21 | – | 31.6µM
O=C(NCc1ccccn1)c1ccc2c(c1)n(Cc1cccc(F)c1)c(=O)c1ccnn12 | – | 25µM
Cc1ccc2c(C)c(C(=O)N(Cc3cccc(Br)c3)C3CCS(=O)(=O)C3)oc2c1 (stereo not drawn) | · | –
Cc1cccc(N2CCN(C(=O)CN3CC4(CCCCC4)CC3=O)CC2)n1 | – | 31.6µM
O=C(Nc1cc(-c2ccncc2)nn1-c1ccccc1)c1cccc(Br)c1 | – | ·
O=C(CCC(F)(F)F)N1CCc2nc(-c3ccc(Cl)cc3)[nH]c2C1 | – | ?
Cc1nc2c(OCC(=O)c3ccccc3)cccn2c(=O)c1-c1cc(C)n(-c2ccc(Cl)cc2)n1 | – | 15.8µM
SMILES | IP6K1 inhibitor | KDM5B inh
Cc1cccc(C(=O)Oc2ccc(C3(c4ccc(OC(=O)c5cccc(C)c5)cc4)OC(=O)c4ccccc43)cc2)c1 | · | –
Cc1ncccc1C(=O)N[C@@H]1CN(Cc2ccccc2)C[C@H]1CN(C)C | – | –
CCOc1ccc(NC(=O)CSc2nnc(-c3ccncc3)n2-c2ccccc2)cc1 | – | –
Cn1cc(-c2cnc(Nc3ccc(F)cc3)c3c2CCO3)cn1 | – | 6.31µM
Cn1ncc2c(C(=O)N3CCC(C#N)CC3)cc(-c3ccc(C(F)(F)F)cc3)nc21 | – | ·
COc1ccc(C(CNC(=O)c2ccc(Cl)s2)N(C)C)cc1 (stereo not drawn) | · | –
COC(=O)c1ccccc1NC(=O)Cn1cccc1-c1nc(-c2ccccc2)no1 | – | 28µM
CC(C)C1C(=O)N(C)CCN1C(=O)c1cc(COc2cccc(F)c2)[nH]n1 (stereo not drawn) | – | –
O=Cc1cccn1-c1ccc(F)c(Cl)c1 | · | –
COC(=O)c1cc(C(C)C)sc1NC(=O)Cc1ccc(Cl)c(Cl)c1 | · | –
O=C(c1cccnc1)N1CCC2(CC1)CC(c1cccc(C(F)(F)F)c1)=NO2 | – | ·
COc1cc(F)ccc1-c1ccnc2nc(Cc3ccc(F)cc3)nn12 | – | 28µM
O=C1CC(c2ccccc2)N(C(=O)CNC(=O)c2c[nH]c3ccccc23)CCCCCN1 (stereo not drawn) | – | 28µM
COc1ccc(S(=O)(=O)NCCNc2ncnc3c2c(C)nn3C)cc1 | – | –
COCC1CN(Cc2ccc(OC)cc2)CC12CCNCC2 (stereo not drawn) | – | ?
Cc1ccc(-n2nc(-c3c(C)nc4scc(CC(=O)NCC(C)C)n4c3=O)cc2C)c(C)c1 | – | –
